# According to the supplement of paper PMC10037445:
# Values joined by “and” are separate entries in the source; they are usually repeats but may differ in a detail not shown here. Equal values may be shown once. In all, about 2,900 compounds were measured (“NF-kB SEAP reporter activity, fold change vs agonist alone”: median about 0.99, highest 2% from about 2.6 on). Shown is part of a subset that was picked to be rich in the highest values.
# Experiments:
# [1] = tested on: RAW-Dual; experiment: NF-kB SEAP reporter activity, fold change vs agonist alone; cytotoxicity flag (confluency mask): not cytotoxic; higher = enhanced NF-kB activity
# Outline: (§1)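 Cytotoxic wells were those whose IncuCyte confluency was below 70% of agonist controls in both mask sets. The cells were RAW-Dual macrophages at 50,000 cells/well in DMEM on 384-well plates, dosed with 50 nL of library stock by pin tool, stimulated with a PRR agonist 1 h later, and kept at 37 °C, 5% CO2 for 20 hours. IRF and NF-κB reporter activity, as fold change over agonist-alone wells, came from supernatant read by QuantiLuc luminescence and QuantiBlue absorbance, respectively.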
# [2] = tested on: RAW-Dual; experiment: NF-kB SEAP reporter activity, fold change vs agonist alone; higher = enhanced NF-kB activity; conditions: library stock concentration (final ~1000-fold dilution): 10 mM, cytotoxicity flag (confluency mask): not cytotoxic
# Outline: as §1
# [3] = agonist: ODN 1826 (TLR9) 0.5 ug/mL
# [4] = agonist: Pam2CSK4 (TLR2/6) 0.1 ug/mL
# [5] = agonist: Pam3CSK4 (TLR2/1) 0.1 ug/mL
smiles,measurement,setting,value
O=C(Nc1ccc(OC(F)(F)F)cc1)c1sccc1NCc1ccnc2ccccc12 (library stock concentration (final ~1000-fold dilution): 10 mM),NF-kB SEAP reporter activity,[1]; agonist: LPS (TLR4) 0.1 ug/mL,2.86
same,NF-kB SEAP reporter activity,[1]; [3],1.18
same,NF-kB SEAP reporter activity,[1]; [4],0.672
same,NF-kB SEAP reporter activity,[1]; [5],1.07
CC(=O)N1CCC(Nc2cc(C(=O)NCC(O)CN3CCc4ccccc4C3)ncn2)CC1 (centres undefined) (library stock concentration (final ~1000-fold dilution): 10 mM),NF-kB SEAP reporter activity,[1]; agonist: LPS (TLR4) 0.1 ug/mL,1.08
same,NF-kB SEAP reporter activity,[1]; [3],0.948
same,NF-kB SEAP reporter activity,[1]; [4],1.13
same,NF-kB SEAP reporter activity,[1]; [5],1.17
Cc1cc(N=Nc2ccc3c(c2)CCC(=O)N3)c(N)cc1O,NF-kB SEAP reporter activity,[2]; agonist: Imiquimod (TLR7) […],1.35
same,NF-kB SEAP reporter activity,[2]; agonist: MPLA (TLR4) […],1.77
CCC(=O)OC1CC(=O)OC(C)C/C=C/C=C/C(O)C(C)CC(CC=O)C(OC2OC(C)C(OC3CC(C)(O)C(OC(=O)CC)C(C)O3)C(N(C)C)C2O)C1OC (centres undefined),NF-kB SEAP reporter activity,[2]; agonist: Imiquimod (TLR7) […],0.961
same,NF-kB SEAP reporter activity,[2]; agonist: MPLA (TLR4) […],1.07
O=C(c1ccccc1)C(O)O (library stock concentration (final ~1000-fold dilution): 10 mM),NF-kB SEAP reporter activity,[1]; agonist: LPS (TLR4) 0.1 ug/mL,1.12
same,NF-kB SEAP reporter activity,[1]; [3],1.04
same,NF-kB SEAP reporter activity,[1]; [4],1.14
same,NF-kB SEAP reporter activity,[1]; [5],1.07
Cc1[nH]nc(C(F)(F)F)c1Cc1sc2c(c1C(=O)N1CC(C)(O)CO1)c(=O)n(C)c(=O)n2C(C)C (centres undefined),NF-kB SEAP reporter activity,[2]; agonist: Imiquimod (TLR7) […],1.11
same,NF-kB SEAP reporter activity,[2]; agonist: MPLA (TLR4) […],1.25
O=C(NCCO)c1cccc(-c2cc(Nc3ccc(OC(F)(F)F)cc3)ncn2)c1 (library stock concentration (final ~1000-fold dilution): 10 mM),NF-kB SEAP reporter activity,[1]; agonist: LPS (TLR4) 0.1 ug/mL,1.15
same,NF-kB SEAP reporter activity,[1]; [3],0.796
same,NF-kB SEAP reporter activity,[1]; [4],0.96
same,NF-kB SEAP reporter activity,[1]; [5],1.03
CC1c2cccc(O)c2C(=O)C2=C(O)C3(O)C(=O)C(C(N)=O)=C(O)C(N(C)C)C3C(O)C21 (centres undefined),NF-kB SEAP reporter activity,[2]; agonist: MPLA (TLR4) […],1.13
CCC(=O)OC1CC(=O)OC(C)C/C=C/C=C/C(O)C(C)CC(CC=O)C(OC2OC(C)C(OC3CC(C)(O)C(OC(=O)CC)C(C)O3)C(N(C)C)C2O)C1OC (centres undefined) (library stock concentration (final ~1000-fold dilution): 10 mM),NF-kB SEAP reporter activity,[1]; agonist: LPS (TLR4) 0.1 ug/mL,0.93
same,NF-kB SEAP reporter activity,[1]; [3],1.02
same,NF-kB SEAP reporter activity,[1]; [4],1.06
same,NF-kB SEAP reporter activity,[1]; [5],1.21
Cc1cc(Nc2ccc(NC(=O)c3ccc(Nc4ccnc5ccccc45)cc3)cc2)nc(N)n1,NF-kB SEAP reporter activity,[2]; agonist: Imiquimod (TLR7) […],1.31
same,NF-kB SEAP reporter activity,[2]; agonist: MPLA (TLR4) […],2.36
O=C(O)C1=C/C(=N\Nc2ccc(S(=O)(=O)Nc3ccccn3)cc2)C=CC1=O,NF-kB SEAP reporter activity,[2]; agonist: Imiquimod (TLR7) […],1.07
same,NF-kB SEAP reporter activity,[2]; agonist: MPLA (TLR4) […],1.31
O=C(O)C1=C/C(=N\Nc2ccc(S(=O)(=O)Nc3ccccn3)cc2)C=CC1=O (library stock concentration (final ~1000-fold dilution): 10 mM),NF-kB SEAP reporter activity,[1]; agonist: LPS (TLR4) 0.1 ug/mL,1.65
same,NF-kB SEAP reporter activity,[1]; [3],1.26
same,NF-kB SEAP reporter activity,[1]; [4],0.969
same,NF-kB SEAP reporter activity,[1]; [5],0.851
Cc1cc(N=Nc2ccc(S(=O)(=O)Nc3ccccn3)cc2)c(N)cc1O,NF-kB SEAP reporter activity,[2]; agonist: Imiquimod (TLR7) […],1.38
same,NF-kB SEAP reporter activity,[2]; agonist: MPLA (TLR4) […],2.48
CC(=O)N1CCC(Nc2cc(C(=O)NCC(O)CN3CCc4ccccc4C3)ncn2)CC1 (centres undefined),NF-kB SEAP reporter activity,[2]; agonist: Imiquimod (TLR7) […],0.92
same,NF-kB SEAP reporter activity,[2]; agonist: MPLA (TLR4) […],1.03
CC1c2cccc(O)c2C(=O)C2=C(O)C3(O)C(=O)C(C(N)=O)=C(O)C(N(C)C)C3C(O)C21 (centres undefined) (library stock concentration (final ~1000-fold dilution): 10 mM),NF-kB SEAP reporter activity,[1]; agonist: LPS (TLR4) 0.1 ug/mL,1.81
same,NF-kB SEAP reporter activity,[1]; [3],0.966
same,NF-kB SEAP reporter activity,[1]; [4],0.896
same,NF-kB SEAP reporter activity,[1]; [5],0.885
Cc1[nH]nc(C(F)(F)F)c1Cc1sc2c(c1C(=O)N1CC(C)(O)CO1)c(=O)n(C)c(=O)n2C(C)C (centres undefined) (library stock concentration (final ~1000-fold dilution): 10 mM),NF-kB SEAP reporter activity,[1]; agonist: LPS (TLR4) 0.1 ug/mL,1.81
same,NF-kB SEAP reporter activity,[1]; [3],1.27
same,NF-kB SEAP reporter activity,[1]; [4],0.918
same,NF-kB SEAP reporter activity,[1]; [5],1.06
O=C(c1ccccc1)C(O)O,NF-kB SEAP reporter activity,[2]; agonist: MPLA (TLR4) […],1.19
Cc1cc(C)nc(NC(=S)N2CCN(Cc3ccc(C(F)(F)F)cc3)CC2)c1 (library stock concentration (final ~1000-fold dilution): 10 mM),NF-kB SEAP reporter activity,[1]; agonist: LPS (TLR4) 0.1 ug/mL,0.783
same,NF-kB SEAP reporter activity,[1]; [3],0.834
same,NF-kB SEAP reporter activity,[1]; [4],0.805
same,NF-kB SEAP reporter activity,[1]; [5],0.809
Cc1cc(N=Nc2ccc3c(c2)CCC(=O)N3)c(N)cc1O (library stock concentration (final ~1000-fold dilution): 10 mM),NF-kB SEAP reporter activity,[1]; agonist: LPS (TLR4) 0.1 ug/mL,1.42
same,NF-kB SEAP reporter activity,[1]; [3],1.33
same,NF-kB SEAP reporter activity,[1]; [4],0.692
same,NF-kB SEAP reporter activity,[1]; [5],1.22
Cc1cc(N=Nc2ccc(S(=O)(=O)Nc3ccccn3)cc2)c(N)cc1O (library stock concentration (final ~1000-fold dilution): 10 mM),NF-kB SEAP reporter activity,[1]; agonist: LPS (TLR4) 0.1 ug/mL,3.77
same,NF-kB SEAP reporter activity,[1]; [3],2.32
same,NF-kB SEAP reporter activity,[1]; [4],0.966
same,NF-kB SEAP reporter activity,[1]; [5],2.13
O=C(NCCO)c1cccc(-c2cc(Nc3ccc(OC(F)(F)F)cc3)ncn2)c1,NF-kB SEAP reporter activity,[2]; agonist: Imiquimod (TLR7) […],1.09
same,NF-kB SEAP reporter activity,[2]; agonist: MPLA (TLR4) […],1.23
Cc1cc(C)nc(NC(=S)N2CCN(Cc3ccc(C(F)(F)F)cc3)CC2)c1,NF-kB SEAP reporter activity,[2]; agonist: Imiquimod (TLR7) […],0.758
same,NF-kB SEAP reporter activity,[2]; agonist: MPLA (TLR4) […],0.954
O=C(Nc1ccc(OC(F)(F)F)cc1)c1sccc1NCc1ccnc2ccccc12,NF-kB SEAP reporter activity,[2]; agonist: Imiquimod (TLR7) […],1.77
same,NF-kB SEAP reporter activity,[2]; agonist: MPLA (TLR4) […],2.25
Cc1cc(Nc2ccc(NC(=O)c3ccc(Nc4ccnc5ccccc45)cc3)cc2)nc(N)n1 (library stock concentration (final ~1000-fold dilution): 10 mM),NF-kB SEAP reporter activity,[1]; agonist: LPS (TLR4) 0.1 ug/mL,2.34
same,NF-kB SEAP reporter activity,[1]; [3],0.228
same,NF-kB SEAP reporter activity,[1]; [4],0.856
same,NF-kB SEAP reporter activity,[1]; [5],1.34
COc1ccc2c(c1O)-c1c(O)c(OC)cc3c1C(C2)[N+](C)(C)CC3 (centres undefined) (library stock concentration (final ~1000-fold dilution): 10 mM),NF-kB SEAP reporter activity,[1]; agonist: LPS (TLR4) 0.1 ug/mL,1.1 and 1.18
same,NF-kB SEAP reporter activity,[1]; [3],0.935 and 1.11
same,NF-kB SEAP reporter activity,[1]; [4],1.01 and 1.08
same,NF-kB SEAP reporter activity,[1]; [5],0.967 and 1.08
